Screening results as filed in PubChem.
This excerpt belongs to a sample that is enriched for hits.
DT40 TDP1 CPT: DT40-hTDP1 cell growth loss with CPT; actives 12% (n = 420,000); Potency, µM (series often up to 46.2 µM), usual class: inhibitors; chicken DT40 Tdp1-/-;hTDP1 cells + 20 nM CPT, ATP luminescence, 48 h; also: nearly all actives have a fitted effect of over 55% in size
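Chicken DT40 Tdp1-/- cells complemented with human TDP1, 400 cells/well, exposed to compounds plus 20 nM camptothecin for at least 48 h at 37 C; viability read as ATP content by CellTiter-Glo luminescence.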
ALOX12 inh: ALOX12 (human) lipoxygenase inhibition. P18054. purified 12hLO, xylenol orange hydroperoxide absorbance. Potency, µM (titrated, usually from 108 µM), hits mostly inhibitors. actives 1.1% (n = 580,000)
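Hydroperoxide product was detected by ferrous iron/xylenol orange as the 573 to 405 nm absorbance ratio. Arachidonic acid at 40 uM (final) was turned over for 30 min at room temperature by 150 nM human 12hLO, pH 7.0 Hepes buffer, after 15 min compound preincubation.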
HT1080NT lethal: kills 2HG-producing HT-1080-NT fibrosarcoma cells; actives 1.6% (n = 360,000); AID 686970; HT-1080-NT fibrosarcoma viability, CellTiter-Glo ATP luminescence, 48 h; Potency, µM (titrated, usually from 46.1 µM), hits mostly cytotoxic;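 also: NT is the 2HG producing partner of a matched IDH1 knockdown line; nearly all actives have a fitted effect of over 55% in size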
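Compounds were tested in concentration-response format on HT-1080-NT cells for 48 hours at 37 degrees C. Cell viability came from CellTiter-Glo luminescence; curves were classified by r2, response magnitude and activity.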
DT40 TDP1 no CPT: qHTS for Inhibitors of human tyrosyl-DNA phosphodiesterase 1 (TDP1): qHTS in cells in absence of CPT; DT40 Tdp1-/- hTDP1 cells, no CPT, ATP luminescence, 48 h; Potency, µM (top dose mostly 46.2 µM), most hits filed as inhibitors; actives 15% (n = 420,000); also: nearly all actives have a fitted effect of over 55% in size
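Readout: luminescence from CellTiter-Glo after 30 min in the dark at RT. Cells: DT40 Tdp1-/- with stable hTDP1, 400/well. Exposure: compounds alone, ≥48 hr, 37 °C.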
HT1080 IDH1KD tx: kills HT-1080 cells with IDH1 knockdown | HT-1080 IDH1 knockdown viability, ATP luminescence, 48 h | Potency, µM (highest dose often 46.1 µM), most hits filed as cytotoxic | actives 2% (n = 360,000) | AID 686971
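Viability of IDH1-knockdown HT-1080 fibrosarcoma cells was assessed by CellTiter-Glo after 48 h at 37 °C with titrated compound; concentration-effect curves were classified by fit quality and response size.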
IL-1B inflam inh: inhibitors of inflammasome signaling (IL-1 beta secretion). activity change, % at 57.5 µM. AID 743279. THP-1 LPS/ATP IL-1B secretion, AlphaLISA, 16 h; stronger effect = lower value. actives 4.7% (n = 360,000); in the data active = activity change below about -50%; inconclusive = mostly about -30% to -49%
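Secreted IL-1B measured by AlphaLISA bead assay after 16 h compound exposure of THP-1 cells; compounds (final up to 57.5 uM) added 1 h before LPS (250 ng/mL) and ATP (1.25 mM) stimulation; lower signal means less secretion.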
Hits are given with their value; n = inactive; u = inconclusive; x = no result given; [ ] = remark or other dose. Unless noted, calls follow the shape of the dose curve; as a rule, active = well fitted curve in the direction sought with a large enough effect; inconclusive = small, poorly fitted or top-dose-only effect, or another doubt; inactive = no such curve, though single readings can be large; an effect the other way counts as inactive or inconclusive.

SMILES	DT40 TDP1 CPT	ALOX12 inh	HT1080NT lethal	DT40 TDP1 no CPT	HT1080 IDH1KD tx	IL-1B inflam inh
Cc1[nH]cnc1-c1nccn1-c1ccc(CCC(=O)NC2CC2)cc1	x	n	x	x	x	x
FC(F)(F)Oc1ccc(CNC2(Cc3cc(CN4CCOCC4)on3)COC2)cc1	x	n	x	x	x	x
Cc1ccc(OCCOc2ccc3ccc(=O)oc3c2)cc1	x	n	x	x	x	x
Cc1ccc(CN2CN(S(=O)(=O)c3cccs3)c3nc4ccccc4nc32)cc1	16.4µM	n	n	20.6µM	n	n
COc1ccccc1C(=O)NNC(=S)NC(=O)c1sc2ccccc2c1Cl	15µM	n	n	8.2µM	u	n
O=C(COC(=O)c1ccc(O)cc1)Nc1ccccc1-c1ccccc1	u	n	n	20.6µM	n	n
COc1ccccc1-n1cnc2cc(NCc3ccco3)ccc21	1.5µM	n	5.2µM	1.3µM	u	n
Cc1ccc2[nH]c(=O)c(CNS(=O)(=O)c3ccccc3)c(-c3ccccc3)c2c1	u	n	n	18µM	n	n
CCc1ccc([C@@H]2CC=C(C(=O)O)[C@H](c3ccc(C(C)(C)C)cc3)N2S(=O)(=O)c2ccc(C)cc2)cc1	u	n	n	u	u	n
Cc1nn(-c2ccccc2)c2sc(C(=O)Nc3cccc(O)c3)cc12	u	u	x	23µM	x	x
O=C1C=CC(c2c[nH]c3ccccc23)CC1 (configuration not stated)	u	u	u	16µM	u	-108
CCN1CCSc2ccc(C(=O)NC(C)c3ccccc3)cc21 (configuration not stated)	18µM	n	x	23µM	x	x
CCOC(CNC(=O)c1ccc(CNS(=O)(=O)c2ccc(F)cc2)cc1)OCC	x	n	x	x	x	x
Cc1ccc(CCNC(=O)c2c(C)nn(-c3ccc(F)cc3)c2-n2cccc2)cc1	x	n	x	x	x	x
COC(=O)C1=C(N)Oc2cc(C)n(Cc3ccco3)c(=O)c2C1c1cccc(Cl)c1 (configuration not stated)	n	n	n	n	n	n
CN(C)c1nc2c(c(=O)[nH]1)CCN(Cc1cc(F)c(F)cc1F)CC2	x	n	x	x	x	x
CC(=O)N1CCCc2cc(S(=O)(=O)NCc3ccc(N(C)C)cc3)ccc21	u	n	x	21µM	x	x
Cc1ccc(Cn2nc3n(c2=O)-c2cc(Cl)ccc2OC3)cc1	n	n	x	n	x	x
Cc1nc2c(C(=O)NC3CCCC3)cnn2c(C)c1Cc1ccccc1Cl	x	n	x	x	x	x
C/C(=N\NC(=O)c1cc(C2CC2)nc2ccccc12)c1ccc(O)cc1O	6.51µM	n	u	5.17µM	4.61µM	n
O=C1CO[C@H]2CCN(Cc3ccncc3)CC[C@@H]2N1Cc1c[nH]c2ccccc12	x	n	x	x	x	x
O=S(=O)(/N=S1\CC=CCN1S(=O)(=O)c1ccccc1)c1ccccc1 (configuration not stated)	u	u	u	20.6µM	u	-86.4
Cc1ccc2cc(CN(CC3CCCO3)C(=S)NCc3ccco3)c(=O)[nH]c2c1 (configuration not stated)	n	n	n	n	n	u
O=C1C2C(C(=O)N1/N=C/c1cc(Br)cc([N+](=O)[O-])c1O)C1C=CC2C12CC2 (configuration not stated)	u	n	n	16.4µM	n	u
COc1ccc(C(CC(=O)Nc2ccc(F)c(Cl)c2)N2Cc3ccccc3C2=O)cc1OC (configuration not stated)	u	n	x	15µM	x	x
CCN(CC)c1ccc(/C=N/Nc2ccccc2)c(O)c1	u	x	u	u	n	n
NCc1ccc(COCC(F)(F)F)cc1	x	n	x	x	x	x
CCOc1cc(/C=C(\C#N)C(=O)Nc2ccc(C)cc2)ccc1OCc1cc(=O)n2nc(CC)sc2n1	n	n	x	n	x	x
